A selection: hits, their analogues and other compounds. The true share with any hit is near 10%.
HP1b chromo inh = HTS for Inhibitors of HP1-beta Chromodomain Interactions with Methylated Histone Tails. Chromobox protein homolog 1 (Homo sapiens), P83916. Potency, µM (titrated, usually from 114 µM), inactives show top-dose activity change, negative = inhibition, usual class: inhibitors. AID 540317, 2011. AlphaScreen HP1-beta / biotin-H3K9me3 peptide binding. 0.56% of 390,000 active; also: potency is read from the fitted curve at half-maximal effect; nearly all actives have a fitted effect of over 70% in size
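Compound inhibition of the preformed complex between 50 nM HP1-beta and 50 nM biotinylated H3K9me3 peptide was read by AlphaScreen. Buffer was PBS pH 7.4 with 0.01% Tween-20. Incubations ran 30 min at room temperature, with 10 ug/mL donor/acceptor beads.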
BAZ2B inh = qHTS Assay for Inhibitors of BAZ2B | Potency, µM (titrated, usually from 114 µM), for inactives: top-dose activity change, negative = inhibition, actives largely listed as inhibitors | 4.4% of 360,000 active | Bromodomain adjacent to zinc finger domain protein 2B (Homo sapiens), Q9UIF8 | AlphaScreen BAZ2B-H3K14Ac peptide displacement; also: potency is read from the fitted curve at half-maximal effect; % is scaled to controls: 0 for no effect and ±100 for the full control effect; nearly all actives have a fitted effect of over 60% in size
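Multi-concentration screen (max 110 uM) measuring displacement of acetylated histone H3 peptide from BAZ2B by AlphaScreen, using 50 nM protein, 50 nM peptide and 10 ug/mL streptavidin donor plus Ni-chelate acceptor beads.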
Six1-Eya2 inh = qHTS Assay for Inhibitors of the Six1/Eya2 Interaction | activity change, % (test concentration not listed) | Homeobox protein SIX1 (Homo sapiens) + Protein phosphatase EYA2 (Homo sapiens), … | AlphaScreen GST-Six1/His-Eya2 binding, biochemical; stronger effect = lower value | 0.56% of 360,000 active; in the data active = activity change below about -65%; inconclusive = mostly about -30% to -63%; also: % is scaled to controls: 0 for no effect and ±100 for the full control effect
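GST-Six1 + His-Eya2 (5X stock: 250/500 nM); Tris pH 8.0, 300 mM NaCl, 0.05% BSA, 0.02% Tween 20; GSH donor/Ni acceptor beads; 1 h 37 °C dark; AlphaScreen readout.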
JMJD2A Tudor inh = qHTS Assay for Inhibitors of JMJD2A-Tudor Domain; Lysine-specific demethylase 4A (Homo sapiens), O75164; AlphaScreen JMJD2A-Tudor / H3K4me3 peptide binding; Potency, µM (titrated, usually from 114 µM), inactives show top-dose activity change, negative = inhibition, actives largely listed as inhibitors; 4.4% of 390,000 active; AID 504339, 2011; also: potency is read from the fitted curve at half-maximal effect; % is scaled to controls: 0 for no effect and ±100 for the full control effect; nearly all actives have a fitted effect of over 50% in size
Target sequence (O75164 whole entry, looked up, the tested form may be a part): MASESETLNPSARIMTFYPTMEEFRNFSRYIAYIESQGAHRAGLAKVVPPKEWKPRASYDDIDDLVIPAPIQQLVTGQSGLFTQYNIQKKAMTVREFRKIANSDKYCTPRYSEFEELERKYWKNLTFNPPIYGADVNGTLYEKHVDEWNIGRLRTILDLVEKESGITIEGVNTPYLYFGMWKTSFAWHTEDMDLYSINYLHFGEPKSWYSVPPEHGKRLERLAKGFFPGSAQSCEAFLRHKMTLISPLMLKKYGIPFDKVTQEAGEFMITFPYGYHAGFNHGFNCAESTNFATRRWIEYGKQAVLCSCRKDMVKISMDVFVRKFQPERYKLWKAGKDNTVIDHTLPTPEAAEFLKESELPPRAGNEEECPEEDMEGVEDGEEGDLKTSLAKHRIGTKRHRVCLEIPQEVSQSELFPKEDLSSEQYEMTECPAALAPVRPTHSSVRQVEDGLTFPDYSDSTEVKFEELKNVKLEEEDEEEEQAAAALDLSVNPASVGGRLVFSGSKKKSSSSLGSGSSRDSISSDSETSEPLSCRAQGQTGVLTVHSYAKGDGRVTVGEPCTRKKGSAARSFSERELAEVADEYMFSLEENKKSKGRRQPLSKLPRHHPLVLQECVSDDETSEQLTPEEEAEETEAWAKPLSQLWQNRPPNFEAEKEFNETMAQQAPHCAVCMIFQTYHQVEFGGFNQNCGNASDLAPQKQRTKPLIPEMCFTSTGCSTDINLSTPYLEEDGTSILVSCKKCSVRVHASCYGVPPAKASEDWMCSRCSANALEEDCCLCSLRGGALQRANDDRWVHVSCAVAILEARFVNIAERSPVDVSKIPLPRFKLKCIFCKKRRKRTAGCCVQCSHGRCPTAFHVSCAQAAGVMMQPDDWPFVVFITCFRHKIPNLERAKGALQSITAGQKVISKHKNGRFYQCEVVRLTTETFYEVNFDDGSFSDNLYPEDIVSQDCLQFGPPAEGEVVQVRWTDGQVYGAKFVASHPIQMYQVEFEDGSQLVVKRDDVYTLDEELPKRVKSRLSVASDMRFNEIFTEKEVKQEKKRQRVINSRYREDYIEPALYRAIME
CtBP-E1A inh = qHTS Assay for Inhibitors of the CtBP/E1A Interaction; 0.49% of 340,000 active; AID 651724, 2012; CtBP / adenovirus E1A interaction (AlphaScreen); activity change, % (no concentration beside the values); AlphaScreen GST-E1A/His-CtBP binding, 1536-well; stronger effect = lower value; in the data active = activity change below about -65%; inconclusive = mostly about -30% to -63%; also: % is scaled to controls: 0 for no effect and ±100 for the full control effect
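Steps: dispense buffer (Tris pH 8.0, NaCl 300 mM, TCEP 1 mM, BSA, Tween 20); add 5X protein mix (GST-E1A, His-CtBP, 125 nM each); pin 23 nL compound; 2 h at 37 °C, dark; add 5X beads (50 ug/mL); 1 h; read.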
G9a block = qHTS Assay for Inhibitors of Histone Lysine Methyltransferase G9a; Histone-lysine N-methyltransferase EHMT2 (Homo sapiens), Q96KQ7; G9a H3K9 monomethylation, AlphaScreen, 2 h; Potency, µM (top dose mostly 102 µM), inactives show top-dose activity, negative = inhibition, hits mostly inhibitors; 8.8% of 350,000 active; AID 504332, 2011; also: potency is read from the fitted curve at half-maximal effect; % is scaled to controls: 0 for no effect and ±100 for the full control effect; nearly all actives have a fitted effect of over 75% in size
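G9a (20 nM) preincubated 15 min RT with compounds, then 500 nM biotinylated H3K9 peptide and 20 uM SAM added; 2 h RT reaction. Monomethyl-H3K9 product detected by AlphaScreen with anti-H3K9me1 antibody, streptavidin donor and anti-rabbit IgG acceptor beads.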
Numbers without * were called inactive; ? = inconclusive; nt = no result given; [ ] = dose if it differs, or a comment. Unless noted, calls follow the shape of the dose curve; as a rule, active = well fitted inhibition curve with a large enough effect; inconclusive = small, poorly fitted or top-dose-only effect; inactive = no such curve, though single readings can be large or run the other way.

SMILES	HP1b chromo inh	BAZ2B inh	Six1-Eya2 inh	JMJD2A Tudor inh	CtBP-E1A inh	G9a block
O=C(CCl)N1CCN(S(=O)(=O)c2ccc3ccccc3c2)CC1	41%	-18%	6	-27%	5	-17%
S=c1[nH]nc(-c2ccccn2)n1/N=C/c1ccco1	23%	8.9µM*	-74*	7.1µM*	0	nt
Cc1ccc(C(=O)NC(=S)Nc2cccc3nsnc23)cc1	15%	-34%	-4	-4%	0	6.3µM*
COc1ccc(F)cc1S(=O)(=O)NCCCn1ccnc1	32%	-12%	6	-18%	7	nt
O=C(O)Cc1csc(NC(=O)CSc2cccc(C(=O)O)n2)n1	-18%	-39%	19	89µM*	-1	nt
COc1ccc(N2CCN(C(=O)CSc3nnc4c(C)cc5cc(C)ccc5n34)CC2)cc1	-28%	?	0	-19%	-5	45µM*
CCn1c(-c2cccnc2)n[nH]c1=S	14%	?	4	22µM*	1	27%[0.501 µM]
Brc1ccc(-c2csc(NNC3=NCCCCC3)n2)cc1	-22%	35µM*	-15	?	-9	13µM*
Cc1cc(Cl)ccc1OCC(=O)N[C@@H](Cc1ccccc1)c1nc2ccccc2[nH]1	34%	56µM*	15	-17%	14	?
CN(C(=S)Nc1cccnc1)c1ccc(O)cc1	?	-10%	3	?	-4	1.6µM*
Clc1ccc(OCc2nc(-c3ccccn3)no2)c(Br)c1	57%	5%	-6	2%	-1	1%
CC(=O)NC(C)CCc1ccccc1 (centres undefined)	31%	0%	2	-7%	-19	18%[59 µM]
Cc1ccc(CN2CCN(/N=C/c3ccc(Cl)c([N+](=O)[O-])c3)CC2)cc1	?	14µM*	?	45µM*	?	14µM*
CC(=O)NNC(=S)NC(=O)c1ccc(C)cc1	40%	?	6	9%	-1	?
Cc1ccccc1N1C(S)=C(C#N)C(=O)NC1c1cccs1 (centres undefined)	26%	?	4	-27%	4	7.9µM*
Nc1nc(-c2ccco2)c(-c2ccco2)s1	?	45µM*	?	?	-30	?
O=C1Nc2ccccc2/C1=C\C(=O)c1ccccc1	-15%	-26%	7	?	3	25µM*
Cc1cc(C(F)(F)F)c(C#N)c(N2CCOCC2)n1	-8%	9%	-3	28µM*	7	12%
Nc1ccc(-n2nncc2-c2ccc(Cl)cc2)cc1	-4%	-7%	-3	?	0	7.1µM*
OCc1c[nH]c(=S)n1CCOc1cccc(C(F)(F)F)c1	16%	-25%	-1	22µM*	nt	?
C=CCNc1nc(Nc2ccc([N+](=O)[O-])cc2)nc(N2CCCC2)n1	14%	-13%	-1	?	9	-29%
Cc1cccc(C)c1NC(=O)CN1C(=O)S/C(=C\c2cccn2-c2cccc(C(=O)O)c2)C1=O	-11%	79µM*	-11	50µM*	-1	?
N#C/C(=C\c1cccc(Cl)c1)C(=O)c1ccccc1	12%	-6%	1	-19%	nt	40µM*
O=S(=O)(c1ccc(F)cc1)N1CC2CCCN2c2ccc(C(F)(F)F)cc21 (centres undefined)	32%	-8%	1	-10%	9	89%[59 µM]
CCOC(=O)C1CCN(C(=O)CCc2nc3ccccc3[nH]2)CC1	16%	-2%	11	2%	5	-3%[59 µM]
SMILES	HP1b chromo inh	BAZ2B inh	Six1-Eya2 inh	JMJD2A Tudor inh	CtBP-E1A inh	G9a block
CCC(C(=O)Nc1nccs1)(C(F)(F)F)C(F)(F)F	24%	56µM*	1	-10%	1	?
CCOC(=O)CN1NC2(CCC(C(C)(C)C)CC2)NC1=S (centres undefined)	32%	?	5	40µM*	-3	14%[12.7 µM]
CC(C)OC(=O)c1cccnc1N1CCN(c2cccc(Cl)c2)CC1	127%	47%	0	66%	nt	87%[59 µM]
CCN(CC)C(=O)c1sc2nc(N3CCOCC3)c3c(c2c1N)CCCC3	7%	-4%	1	?	0	8.9µM*
COc1ccc(-n2cc(-c3ccc(OC)c(OC)c3)[nH]c2=S)cc1	?	1%	-10	3.2µM*	-8	0.89µM*
CC(=O)N/C(=C\c1ccc(Br)s1)C(=O)O	29%	23%	10	-12%	2	-40%
Cn1c(CNC(=O)CSc2n[nH]c(-c3ccccc3)n2)nc2ccccc21	17%[57 µM]	2%	nt	-15%	nt	-8%[59 µM]
Cc1nc2nc(SCC(=O)O)nn2c(C)c1Cc1c(F)cccc1Cl	46%	2%	-2	-12%	-2	11µM*
Cc1ccc2sc(N(CCCN(C)C)C(=O)c3ccc(S(=O)(=O)N(C)C)cc3)nc2c1C	31%	nt	-5	-4%	-13	?
Cc1c(C)n(C)c2ccc(C(=O)NCCCN3CCN(c4ccccc4F)CC3)cc12	?	?	?	56µM*	?	45µM*
Cc1ccc(Nc2nc(NCc3ccco3)nc3nccnc23)c(C)c1	160%	nt	nt	?	nt	nt
C=CCn1c2ccccc2c2n[nH]c(=S)nc21	9%	-35%	1	-32%	nt	10µM*
CCCCCC1OC1C/C=C\C/C=C\C/C=C\CCCC(=O)O (centres undefined)	nt	nt	nt	nt	nt	26%[59 µM]
CC(=O)c1cc2c(cc1NC(=O)CCCC(=O)O)OCO2	36%	9%	-1	-3%	-1	-4%
COc1ccc(Cl)cc1NC(=O)C(=O)NCc1ccc(Cl)cc1	22%	9%	nt	10%	nt	17%[59 µM]

Compound activity from PubChem BioAssay.
